Results taken from PubChem BioAssay (NCATS).
Records with an inconclusive call do not appear. Calls of active or inactive are those of the source. Calls come from the whole dose curve.

target: Atrial natriuretic peptide receptor 1 (Homo sapiens) (UniProt P16066); experiment: Natriuretic polypeptide receptor (hNpr1) antagonism - Pilot CMLD screen (AID 1347052); settings: HEK293 hNpr1 GloSensor cGMP luminescence, ANP-stimulated; series mostly up to 9.22 µM; activity change, negative = inhibition: at the top concentration
Protocol: In order to identify small molecular compounds that inhibit the hNpr1 receptor we developed a high-throughput assay to measure inhibition of the guanylate cyclase activity of the receptor. cGMP production was measured using a circular permutated Firefly luciferase (FLuc) enzyme functionally linked to the cGMP binding domain of human phosphodiesterase 5 (GloSensor technology pGS-40F, (Fan, F. et al. 2008). The cGMP-sensor was expressed in human embryonic kidney 293 (HEK-293) cells and FLuc activity was measured after stimulation with hNrp agonist peptide. hNrp agonists activates the receptor's associated guanylyl cyclase (GC) domain producing cGMP which then binds to the GloSensor resulting in FLuc activation, the enzymatic activity of which can be measured as bioluminescence with addition of luciferin substrate.
This assay was initially piloted by testing with a small library of specialty compounds.
PROTOCOL TABLES (as described by Inglese J, Shamu CE and Guy RK. 2007)
SEQUENCE No. (e.g., 1, 2, 3, etc.); […] (e.g., Cells, Incubation, Reagent, etc.); VALUE and DESCRIPTION.
1. Cells. Seed 1500 HEK293 cGMP-sensor cells expressing hNpr1 per well in 4uL into Greiner 1536-well white/solid bottom high base, tissue culture-treated plates.
2. Incubation. Incubate plated cells at 37C in 5% CO2, 95% RH overnight.
3. Reagent. Add 1uL per well GloSensor reagent from Promega (2% final concentration) or CO2 independent media vehicle control to respective columns of Greiner 1536-well plates.
4. Incubation. Incubate plated cells at room temperature for 2 h, protect from light.
5. Compounds. Library compounds and A-71915 control added at 23 nL per well, transferred by Pin Tool.
6. Incubation. Incubate plated cells for 30 min. at room temperature, protect from light.
7. Detector. GloSensor baseline pre-read luminescence measured using CCD-based camera (Viewlux).
8. Compound. Add 1uL of hNppA peptide to 0.1 nM final concentration to stimulate hNpr1 or CO2 independent media as vehicle control.
9. Incubation. Incubate treated cells at room temperature for 20 min., protect from light.
10. Detector. GloSensor post-hNppA luminescence measured using CCD-based camera (Viewlux).
NOTES (numbers refer to Sequence numbers above)
1. HEK293 cells expressing hNpr1 and GIP/pGS-40F grown to 85-95% confluence (48-72 h) in T175 culture flasks (CO2 independent media supplemented with 10% FBS, 1% Pen/Strep antibiotics and 1 ug/mL puromycin). Trypsinize and harvest cells from T175 culture flasks and filter through 40 um cell strainer. Cells counted with Invitrogen Countess (30,000,000 - 50,000,000 cells/flask). Cells diluted to a final concentration of 375 cells/uL in CO2 independent media and a Millipore multidrop used to dispense 1500 cells per well (4uL/well) into 13 1536-well Greiner White/Solid bottom, high base tissue-culture treated (TC) plates and one Aurora 1536-well Black/Clear bottom, low base, TC plate (for visual inspection of cell health throughout the duration of the assay).
2. Cells incubated overnight at ambient temperature, 24 h. at 37C in 95% RH incubator protected from light, covered with metal lid with gas-exchange holes.
3. Prepare GloSensor Reagent (Promega): Reconstitute GloSensor luciferase substrate by adding 8.2mL Hepes buffer to 250mg substrate, mix well, protect from light and stored at -80C. Prepare a fresh 12% GloSensor solution in CO2 independent supplemented plating media (see above). Mix well and store at ambient temperature, protected from light. 1uL 12% GloSensor Luciferase Reagent added (2% final concentration) to respective columns of 13 x 1536-well Greiner plate with BioRaptr, 1uL CO2 independent plating media added to respective columns as vehicle control with BioRaptr.
4. Cells incubated for 2 h. at ambient temperature, protected from light with metal lid with gas-exchange holes.
5. A-71915 stock solution prepared (10 mM in DMSO). […]
% is set by controls: 0 for no effect and ±100 for the full control effect.

Sequence of Atrial natriuretic peptide receptor 1 (Homo sapiens) (P16066 whole entry, looked up, the tested form may be a part): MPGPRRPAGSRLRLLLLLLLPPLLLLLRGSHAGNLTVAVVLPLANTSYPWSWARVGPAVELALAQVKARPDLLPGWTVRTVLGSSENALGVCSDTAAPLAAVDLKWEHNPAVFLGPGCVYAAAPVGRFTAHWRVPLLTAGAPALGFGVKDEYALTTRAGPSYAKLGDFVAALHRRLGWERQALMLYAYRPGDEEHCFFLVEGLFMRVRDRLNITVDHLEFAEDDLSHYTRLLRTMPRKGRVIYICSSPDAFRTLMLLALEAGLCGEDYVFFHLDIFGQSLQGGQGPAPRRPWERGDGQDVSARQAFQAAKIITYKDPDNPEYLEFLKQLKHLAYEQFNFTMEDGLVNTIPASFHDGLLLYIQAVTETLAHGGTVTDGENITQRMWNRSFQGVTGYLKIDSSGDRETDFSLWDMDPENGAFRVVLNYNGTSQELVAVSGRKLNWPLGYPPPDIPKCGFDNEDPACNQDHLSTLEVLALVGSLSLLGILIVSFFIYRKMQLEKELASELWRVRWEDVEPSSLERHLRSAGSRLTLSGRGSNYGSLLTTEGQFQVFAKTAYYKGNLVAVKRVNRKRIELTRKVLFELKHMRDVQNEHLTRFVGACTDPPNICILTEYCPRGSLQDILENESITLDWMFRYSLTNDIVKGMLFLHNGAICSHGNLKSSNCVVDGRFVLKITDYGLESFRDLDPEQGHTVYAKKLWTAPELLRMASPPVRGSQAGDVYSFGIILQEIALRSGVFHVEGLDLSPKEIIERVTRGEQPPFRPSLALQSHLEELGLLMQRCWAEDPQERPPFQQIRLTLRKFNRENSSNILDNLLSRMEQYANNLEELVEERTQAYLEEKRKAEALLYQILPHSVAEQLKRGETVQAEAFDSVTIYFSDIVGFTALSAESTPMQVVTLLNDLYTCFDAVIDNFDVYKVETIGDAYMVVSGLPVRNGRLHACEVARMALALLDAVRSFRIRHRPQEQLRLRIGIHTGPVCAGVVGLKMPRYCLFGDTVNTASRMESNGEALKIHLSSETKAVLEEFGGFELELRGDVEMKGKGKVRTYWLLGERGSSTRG

Activity change, negative = inhibition, inactive:
COc1ccc2c(c1)[C@@]1(OCCC=C[C@@H]1C)C(=O)N2Cc1ccc(Br)cc1 -3.61%
C#CCNC(=O)[C@H]1C=C(OC)C(=O)C[C@H]2c3ccccc3C[C@]12C 0.523%
CCCC[C@]12Cc3cc(C#N)ccc3[C@H](O1)c1c(cc(-c3ccccc3)oc1=O)O2 -5.59%
CC(C)CON=C1C[C@@H](O)[C@@H](O)[C@@H]2[C@H]3C(=O)N(c4ccc(F)cc4F)C(=O)[C@@H]3CC[C@@H]12 10.7%
COC(=O)CCC(=O)OC1(C)C(=O)C=C2C=C(C3CC3)N(Cc3ccco3)C=C2C1=O (stereo not given) -3.5%
COC1=C[C@H](C(=O)NC2CCN(Cc3ccccc3)CC2)[C@H](C)[C@@H](c2ccccc2)CC1=O 5.1%
CC(C)CON=C1C[C@@H](O)[C@@H](O)[C@@H]2[C@H]3C(=O)N([C@@H](C)c4ccccc4)C(=O)[C@@H]3CC[C@H]12 12.5%
COc1cccc([C@H]2NC(=O)C[C@@H]3C[C@@H](C)[C@@H](c4cccc(OC)c4)N3C(=O)C=CC[C@@H]2C)c1 -1.05%
O=C(NN=C1C[C@@H](O)[C@H](O)[C@H]2[C@@H]3C(=O)N(C[C@@H]4CCCO4)C(=O)[C@@H]3CC[C@H]12)OCc1ccccc1 11.2%
C=C(C)CCN1C(=O)NC(c2cccc(C(F)(F)F)c2)C(C(=O)OC)=C1C (stereo not given) -0.318%
COCC=CC1=CC2=CC(=O)C(C)(OC(=O)c3cnc4ccccc4n3)C(=O)C2=CN1Cc1ccc(OC)cc1 (stereo not given) -0.223%
CCCCCCCC1=CC2=CC(=O)C(C)(OC(C)=O)C(=O)C2=CN1CCc1ccccc1 (stereo not given) -2.48%
C[C@H]1CC[C@H]2C(=O)NC[C@H](O)CN2[C@H]1c1ccc(Br)cc1 -0.0062%
C[C@@H]1C=CCCO[C@]12C(=O)N(CC1CC1)c1cccc(Br)c12 -1.2%
Cc1noc(C)c1S(=O)(=O)N1CCc2nc(-c3ccccc3)c3c(c2C1)CO[C@@H](C)C3 -0.244%
COc1ccc2c(c1)O[C@H](c1ccc3c(c1)OCO3)[C@@H](OC(=O)Nc1ccc(C)c(Br)c1)C2=O 1.67%
C=CCOC(=O)N[C@H](c1ccco1)C(C(C)=O)C(C)=O 0.702%
C=CC[C@@H]1C=C[C@H](ON=C2c3cc(OC)ccc3O[C@H](c3cccc(OC)c3)[C@@H]2O)[C@H](CO)O1 0.485%
COC(=O)C1=C(C)N(Cc2ccccc2)C(=NCCc2c[nH]c3ccccc23)NC1c1ccc(Br)cc1 (stereo not given) -5.94%
C=C(Br)CO[C@@H]1C=C[C@@H](c2ccccc2)O[C@@H]1COC 1.6%
CC#CCN1C(=O)N(C)C(c2ccccc2)C(C(=O)OC)=C1C (stereo not given) 0.905%
COCCN1C(=O)N[C@@H](CCc2ccccc2)[C@H](C(C)=O)[C@H]1C 5.89%
CCCCOC(OCCCC)C(O)CSc1ccc2ccccc2c1 (stereo not given) -5.96%
COC(=O)c1c(C(=O)OC)c2c3ccccc3cc(C3CC3)n2c1C(=O)OC -0.855%
O=C1N(Cc2ccc(Br)cc2)c2cccc(Br)c2[C@@]12O[C@H](COc1ccccc1)CC1=CCCC12 (stereo not given in full) 0.106%
C=C(CCN1C=C(C(=O)OCC)C(c2ccccc2)NC1=O)c1ccccc1 (stereo not given) -2.93%
CCN(CCNC(=O)[C@H]1C=C(OC)C(=O)C[C@@H]2c3ccccc3C[C@]12C)C(C)=O 15.2%
Cc1cc2c(c(=O)o1)[C@H]1O[C@](CCCCN3C(=O)c4ccccc4C3=O)(Cc3cc(C#N)ccc31)O2 5.87%
CCN1C(=NCc2cc(OC)c(OC)c(OC)c2)NC(c2cccc(F)c2)C(C(=O)OC)=C1C (stereo not given) -2.43%
COc1ccc(C2=CC3=C(Br)C(=O)C(C)(OC(=O)c4ccc(Cl)nc4)C(=O)C3=CO2)cc1 (stereo not given) 0.356%
COC(=O)C(C(C)=O)C1c2ccccc2C=C(C)N1C(=O)OC (stereo not given) -1.09%
CC1(OC(=O)CCc2ccccc2)C(=O)C=C2C=C(c3ccsc3)OC=C2C1=O (stereo not given) 0.0206%
COc1ccc(O[C@H]2C=C[C@@H](c3ccccc3)O[C@H]2CON=C[C@@H](C)[C@H](OCc2ccccc2)C(C)C)cc1 4.82%
COc1ccc2c(c1)O[C@@H](c1ccc3c(c1)OCO3)[C@H](OC(=O)Nc1cc(OC)c(OC)c(OC)c1)C2=O -12%
C=C(C)C(=O)C=CCCCC=CC(=O)OCC -1.89%
COC(=O)C[C@H]1c2ccccc2C2=C(C[C@@H](C)[C@H]3C(=O)N(c4ccccc4)C(=O)[C@@H]23)N1C(=O)OC -119%
COC[C@H]1O[C@@H]2O[C@@H]1[C@@H](C=Cc1ccccc1)C[C@H]2C 1.02%
FC(F)(F)c1ccc(-c2nc(-c3ccccc3)oc2Nc2ccc3ccccc3c2)cc1 8.66%

Potency, inactive:
CCN1C(=NCc2cc(OC)c(OC)c(OC)c2)NC(c2ccccc2)C(C(=O)OC)=C1C (stereo not given)
CCN1C(=NCCc2ccc(Br)cc2)NC(c2ccccc2)C(C(=O)OC)=C1C (stereo not given)
